Results as given in PubChem BioAssay AID1382 (National Center for Advancing Translational Sciences (NCATS), 2008).
Inconclusive results are not listed. A number with no mark means an inactive call. Active and inactive are the calls of the source.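 How the source made its calls: active means inhibitors giving a complete concentration-response curve with high efficacy; inconclusive means inhibitors giving only a partial curve with partial efficacy; inactive means the rest.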

target: Lysosomal acid glucosylceramidase (Homo sapiens) (UniProt P04062); assay: Confirmation Concentration-Response Assay for Glucocerebrosidase Inhibitors; settings: purified GBA, resorufin glucoside fluorescence, 20 min; series mostly up to 63.5 µM; inhibition: at the top concentration
Sequence (P04062 whole entry, looked up): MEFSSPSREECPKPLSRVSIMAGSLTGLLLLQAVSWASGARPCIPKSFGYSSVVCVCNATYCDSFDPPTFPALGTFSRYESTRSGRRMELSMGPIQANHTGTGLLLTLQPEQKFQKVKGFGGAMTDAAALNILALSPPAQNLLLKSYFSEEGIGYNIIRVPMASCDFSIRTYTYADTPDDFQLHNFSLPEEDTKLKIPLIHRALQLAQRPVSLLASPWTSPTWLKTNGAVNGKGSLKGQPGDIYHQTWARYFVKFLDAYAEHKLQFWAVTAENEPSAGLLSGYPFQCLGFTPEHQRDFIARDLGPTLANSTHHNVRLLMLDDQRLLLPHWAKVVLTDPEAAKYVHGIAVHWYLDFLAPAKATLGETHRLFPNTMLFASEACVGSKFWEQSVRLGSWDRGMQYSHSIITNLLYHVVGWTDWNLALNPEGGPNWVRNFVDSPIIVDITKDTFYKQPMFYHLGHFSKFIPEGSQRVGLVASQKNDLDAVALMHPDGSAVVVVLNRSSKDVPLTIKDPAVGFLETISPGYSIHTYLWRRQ
Text: NCGC Assay Overview: NIH Molecular Libraries Screening Centers Network [MLSCN] NIH Chemical Genomics Center [NCGC] MLSCN Grant: XO1-MH078932-01 Beta-glucocerebrosidase catalyzes the hydrolysis of beta-glucocerebroside to glucose and ceramide. The inherited deficiency of beta-glucocerebrosidase results in Gaucher disease, which is characterized by a wide variety of symptoms including hepatosplenomegaly, anemia, thrombocytopenia, bony lesions and bone marrow infiltration with characteristic storage cells, known as Gaucher cells. There are also forms of the disorder affecting the central nervous system. Patients with the same genotypes can manifest with diverse clinical presentations and it is believed that improper folding and trafficking of beta-glucocerbrosidase may contribute to the phenotypes observed. Low molecular weight molecules, acting as chaperones, may potentially restore trafficking of misfolded beta-glucocerebrosidase from the endoplasmic reticulum to the lysosomes, thereby enhancing functional lysosomal beta-glucocerebrosidase activity. Using normal beta-glucocerebrosidase, an assay was developed to screen for small molecule inhibitors that could potentially act as molecular chaperones on the mutant forms [developed with NIH investigator Dr. Ellen Sidransky's laboratory]. A pro-fluorescent substrate was chosen for a screen against a small molecule library. The beta-glucocerebrosidase assay used Resorufin beta-D-Glucopyranoside (Marker Gene Technology Inc.), generating a red fluorescent product. The Km for the Resorufin beta-D-Glucopyranoside was determined to be 71.2 uM. The IC50 values of Conduritol B Epoxide, a known glucocerebrosidase inhibitor, was determined to be 87.5 uM. All compounds were screened in a titration series resulting in AC50s (e.g., IC50s or EC50s). To confirm activity from the original screen, samples were reacquired from MLSCN and also synthesized in-house, and re-screened against the original assay at a higher density of titration points.
NCGC Assay Protocol Summary: Both enzyme and substrate were diluted in buffer composed of 50mM citric acid/KH2PO4, 10mM sodium taurocholate and 0.01% tween-20 at pH 5.9. The final concentration of the enzyme was 0.2 nM in both assays. The compound library was titrated in 7 to 15 concentrations for the primary screens with a final concentration ranging from 0.6 nM to 50 uM. This particular assay protocol was performed in 1536-well plate format as follows: Red fluorescence substrate assay: 2 uL enzyme 23 nL compound 1 uL substrate (final concentration of 30 uM) Incubate at room temperature (RT) for 20 minutes Read the plate in Viewlux plate reader (Ex=548(7) and Em=600(10)).

SMILES | Potency | inhibition [%]
Cc1cc(N2CCC(C)CC2)nc2ccc(NC(=O)C3CCC(C)CC3)cc12 (stereo unspecified) | 164 nM (active) | 
Cc1cc(N2CCOCC2)nc2ccc(NC(=O)C3CC3)cc12 | 193 nM (active) | 
Cc1cc(N2CCCCC2)nc2ccc(NC(=O)C3CCC(C)CC3)cc12 (stereo unspecified) | 339 nM (active) | 
Cc1ccc(S(=O)(=O)Nc2ccc(C(=O)Nc3cc(C)on3)cc2)cc1 | 90.7 nM (active) | 
CCCC1CCC(C(=O)Nc2ccc3nc(N4CCOCC4)cc(C)c3c2)CC1 (stereo unspecified) | 104 nM (active) | 
CC(C)(C)Oc1ccccc1Nc1nc(NCCO)nc(N2CCCC2)n1 | 21.5 nM (active) | 
Cc1cc(N2CCN(c3ncccn3)CC2)nc2ccc(NC(=O)C3CCC(C)CC3)cc12 (stereo unspecified) | 1890 nM (active) | 
Cc1cc(N2CCOCC2)nc2ccc(NC(=O)C3CCC(C)CC3)cc12 (stereo unspecified) | 66 nM (active) | 
O=C(Nc1nccs1)c1ccc(NS(=O)(=O)c2ccc(Cl)cc2)cc1 | 1250 nM (active) | 
CCN(CC)c1cc(C)c2cc(NC(=O)C3CCC(C)CC3)ccc2n1 (stereo unspecified) | 940 nM (active) | 
Cc1cc(Nc2cccc(Cl)c2)nc2ccc(NC(=O)C3CCC(C)CC3)cc12 (stereo unspecified) |  | 27
